NS1 function inh: influenza NS1 inhibition; Potency, µM (series often up to 46.1 µM), inactives show top-dose activity, positive = more growth; 270,000 tested, 0.4% active; AID 2326; calls by dose curve; note: potency is the fitted concentration of half-maximal effect; actives are rising curves; nearly all actives have a fitted effect of over 50% in size
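In this qHTS, NS1 from influenza A is expressed in budding yeast, where it slows growth. Cells are switched from glucose to 2% galactose medium (pH 6.0, -URA), treated with compound, and growth recovery is read at OD600.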
Pf growth 96h: P. falciparum growth inhibition at 96 hour, primary screen for plastid delayed-death inhibitors; Potency, µM (top dose mostly 28.7 µM), for the others: top-dose activity change, negative = inhibition, usual class: inhibitors; AID 504834; 320,000 tested, 6.9% active; P. falciparum luciferase reporter growth, 96 h; note: potency is the fitted concentration of half-maximal effect; % is set by controls: 0 for no effect and ±100 for the full control effect
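Parasite growth measured via integrated firefly luciferase reporter in P. falciparum. Infected erythrocytes at 2% hematocrit, 0.05% parasitemia final were treated 96 hours at 37 C under 5% CO2, and luminescence was read.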
CHX counter: counter-screen for Shiga toxin inhibitors: cycloheximide protein synthesis inhibition; cell reporter, cycloheximide protein synthesis inhibition counterscreen; max response, %; 300,000 tested, 12% active; in the data active = max response mostly above about 13%, no sharp cut-off; inactive = mostly below about 14%; note: read at 38.3 µM for the half of the compounds with a filed dose; 0% is about no effect
Shiga inhibitor: Shiga toxin inhibition. 290,000 tested, 9.2% active. Vero cells, Shiga toxin protein synthesis inhibition reporter. inhibition, % at 38.7 µM; in the data active = inhibition mostly above about 28%, no sharp cut-off; inactive = mostly below about 43%; note: 0% is about no effect
Pf growth 48h: P. falciparum growth inhibition at 48 hours (one generation) | P. falciparum luciferase growth in erythrocytes, 48 h | Potency, µM (doses to about 28.7 µM), for inactives: at the highest dose activity change, negative = inhibition, most hits filed as inhibitors | 310,000 tested, 5.9% active; note: potency is the fitted concentration of half-maximal effect; % is set by controls: 0 for no effect and ±100 for the full control effect
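Parasite viability was followed by luminescence of a genomically integrated firefly luciferase. Cultures held 0.1% parasitemia at 2% hematocrit (final), incubated under 5% CO2 at 37 C.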
* = called active by the depositor. Compounds with a hit are over-represented: about 21% of the library has one in this group of screens. Unless noted, calls come from the whole dose curve; as a rule, active = well fitted inhibition curve with a large enough effect; inconclusive = small, poorly fitted or top-dose-only effect, or another doubt; inactive = no such curve, though single readings can be large or run the other way.

`COc1cc(C(=O)NNC(=O)c2ccoc2C)cc(OC)c1OC` gave NS1 function inh 5%, Pf growth 96h 46%, CHX counter -2, Shiga inhibitor -11 and Pf growth 48h 18%.
Cc1cc(=O)n2[nH]c(N)c(N=Nc3ccccc3F)c2n1 was read as NS1 function inh -4%, Pf growth 96h -22%, CHX counter 0, Shiga inhibitor -3 and Pf growth 48h -11%.
NC(=O)C1CCCN(S(=O)(=O)c2ccc3ccccc3c2)C1 (centres undefined) was read as NS1 function inh 5%, Pf growth 96h -5%, CHX counter -3, Shiga inhibitor -5 and Pf growth 48h 2%.
Screening COc1ccc(/C(N)=N/OC(=O)c2ccc3c(c2)OCO3)cc1 returned NS1 function inh -29%, Pf growth 96h 9%, CHX counter 52*, Shiga inhibitor 46* and Pf growth 48h inconclusive.
For CC(C)Cn1cc(C(=O)NCc2cccs2)c2c3ccccc3n(C)c2c1=O the results were NS1 function inh -12%, Pf growth 96h 8.3µM*, CHX counter -6, Shiga inhibitor -25 and Pf growth 48h inconclusive.
COc1cccc(NC(=O)CNC(=O)[C@@H]2Cc3ccccc3CN2C(=O)OC(C)(C)C)c1 was read as NS1 function inh -16%, Pf growth 96h -20%, CHX counter -2, Shiga inhibitor -10 and Pf growth 48h inconclusive.
Screening O=C(c1c[nH]c2ccccc2c1=O)N1CCCCCC1 returned NS1 function inh -1%, Pf growth 96h 34%, CHX counter -5, Shiga inhibitor 14 and Pf growth 48h -9%.
CCC(C)(CN(C)C)OC(=O)c1ccccc1 (centres undefined) was read as Pf growth 96h 3% and Pf growth 48h 33%.
`O=C(CCN1C(=O)[C@@H]2Cc3ccccc3CN2C1=O)N[C@@H](Cc1ccccc1)C(=O)O` gave NS1 function inh 9%, Pf growth 96h 35%, CHX counter 1, Shiga inhibitor 1 and Pf growth 48h 5%.
`COc1cccc(CNc2ccc3c(c2)nc(C)n3C)c1OC` gave NS1 function inh -16%, Pf growth 96h inconclusive, CHX counter 33*, Shiga inhibitor 61* and Pf growth 48h 32%.
For CCN1C(=O)S/C(=C\c2ccc(N3CCOCC3)cc2C)C1=O the results were NS1 function inh -6%, Pf growth 96h 298%, CHX counter 27*, Shiga inhibitor 133* and Pf growth 48h 167%.
Screening Cc1ccccc1-n1ncc(C(C)NC(=O)c2ccco2)c1C (centres undefined) returned NS1 function inh 1%, Pf growth 96h 10%, CHX counter 29*, Shiga inhibitor 55* and Pf growth 48h 43%.
For CCOc1cccc(-c2cc(C(=O)Nc3ccon3)c3ccccc3n2)c1 the results were NS1 function inh 0%, Pf growth 96h -18%, CHX counter -3, Shiga inhibitor -4 and Pf growth 48h 2.1µM*.
For CCc1ccc(-c2nc(CS(=O)CC(=O)NC3CC3)c(C)o2)cc1 (centres undefined) the results were NS1 function inh 25%, Pf growth 96h 24%, CHX counter 10, Shiga inhibitor 12 and Pf growth 48h 25%.
For CCOc1ccc(C(=O)N2CCCC2)cc1 the results were NS1 function inh -5%, Pf growth 96h inconclusive, CHX counter 7, Shiga inhibitor 14 and Pf growth 48h 16%.
For COc1ccc(Cn2nnnc2CN(Cc2cc3cc(C)ccc3[nH]c2=O)C2CCCC2)cc1 the results were NS1 function inh -40%, Pf growth 96h -16%, CHX counter -2, Shiga inhibitor -9 and Pf growth 48h inconclusive.
For COc1ccc(C(=O)CN2C(=O)NC3(CCc4ccccc43)C2=O)cc1 (centres undefined) the results were NS1 function inh 5%, Pf growth 96h 0%, CHX counter 1, Shiga inhibitor 4 and Pf growth 48h 81%.
Screening CNC(=O)c1cc2c(ccc3ccccc32)o1 returned NS1 function inh -53%, Pf growth 96h -19%, CHX counter 33*, Shiga inhibitor 81* and Pf growth 48h 42%.
For O=C(OCC1COc2ccccc2O1)c1c(F)cccc1F (centres undefined) the results were NS1 function inh -14%, Pf growth 96h inconclusive, CHX counter 21*, Shiga inhibitor 51 and Pf growth 48h 4.1µM*.

Bioassay records as filed in PubChem.
